# EP2 modulator = EP2 receptor modulators, cAMP readout, primary screen, cell-based, HTRF cAMP, PGE2 stimulation | EP2-expressing cells, cAMP HTRF FRET, PGE2 co-stimulation | 260,000 tested, 0.83% active | induction, % at 25 µM;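 active = compounds whose cAMP rise, as percent of the full-agonist control response, exceeds 60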;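 note: rat C6 glioma line stably carrying human EP2 under a CMV promoter; the protocol text gives 20 µM as final concentration; 100% = response of wells given 1 µM PGE2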
# Target sequence (P43116 whole entry, looked up): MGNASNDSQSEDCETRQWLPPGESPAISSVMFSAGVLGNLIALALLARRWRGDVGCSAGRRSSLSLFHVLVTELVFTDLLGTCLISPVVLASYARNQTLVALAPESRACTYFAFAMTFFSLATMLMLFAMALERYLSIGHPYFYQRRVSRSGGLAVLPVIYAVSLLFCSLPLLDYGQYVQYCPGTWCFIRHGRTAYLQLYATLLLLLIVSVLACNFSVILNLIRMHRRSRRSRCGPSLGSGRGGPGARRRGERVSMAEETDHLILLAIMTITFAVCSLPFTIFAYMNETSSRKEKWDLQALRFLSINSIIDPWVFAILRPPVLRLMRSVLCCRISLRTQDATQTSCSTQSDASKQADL
# EP2 antag = human EP2 receptor antagonists, primary screen, TR-FRET cAMP, C6 glioma cells | C6 glioma cells expressing human EP2; cells stimulated with saturating PGE2 | inhibition, % at 25 µM | 260,000 tested, 0.52% active;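 active = percent inhibition above 40 after rounding to a whole number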;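 note: rat C6 glioma host cells with rolipram phosphodiesterase inhibitor present; the protocol text gives 20 µM as final concentration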
# CHT allo act = CHT positive allosteric modulators, primary screen, cell-based, membrane potential dye, choline EC20; B-score at 10 µM; CHT-expressing cells; active compounds read high; LV-AA mutant CHT in HEK293 cells; 310,000 tested, 0.49% active; AID 488977, 2010;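 active = initial fluorescence not abnormally high and integrated response B-score, plate-corrected, over 3 SD above library mean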
# CHT inh = inhibitors of human choline transporter CHT; High affinity choline transporter 1 (Homo sapiens), Q9GZV3; CHT-expressing cells, membrane potential dye, choline response; active compounds read low; B-score at 10 µM; 310,000 tested, 0.86% active; AID 488975, 2010;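 active = B-score over 3 SD under the library average, and starting fluorescence ratio not unusually high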;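 note: choline stimulus applied at its EC90 after an EC20 pre-addition; B-score computed on integrated fluorescence ratio after choline addition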
# * hit, by the source's call; i = inactive; / = no result shown; + = active, no number; ! = a repeat was not active. Sampled rows, rich in hits. Any-hit rate of the full collection: about 2.1%.
SMILES,EP2 modulator,EP2 antag,CHT allo act,CHT inh
N#CC1=C(Nc2ccccc2)SC=C(c2ccccc2)N=C1N1CCOCC1,10.7,/,/,/
CN(C)c1ccc(/C=C2\SC(=S)N(Nc3ncc(C(F)(F)F)cc3Cl)C2=O)cc1,3.0,4.6,i,i
Cn1cc(/C=C\c2nc(O)c([N+](=O)[O-])c(=O)[nH]2)c2ccccc21,-5.2,16.5,/,/
Cc1c(Cc2ccc3c(c2)OCO3)sc(NC(=O)c2ccc3ccccc3c2)c1C(N)=O,-22.7,15.3,i,-6.58*
COc1ccc(CC(=O)Nc2ccccc2Oc2ccccc2)cc1,44.9,8.1,i,-6.19*
O=C(O)C(Cc1ccc(O)cc1)N1C(=O)c2ccccc2C1=O (configuration not stated),/,/,i,i
CCC(c1nnnn1C(C)(C)CC)N(Cc1ccco1)Cc1cc2cc(C)ccc2[nH]c1=O (configuration not stated),89.5*,6.8,/,/
CC(C)n1c(=S)[nH]c2scc(-c3cccs3)c2c1=O,-19.4,71.1*,i,i
Cc1ccc(NC(=O)/C(=C/c2ccco2)c2ccccc2)c(C)c1,64.8*,5.0,i,i
Cn1c(=O)c2c(SCc3ccccn3)nc(C3CC3)nc2n(C)c1=O,26.8,9.5,i,i
Cc1ccc2cc(C(c3nnnn3C3CCCC3)N3CCC(Cc4ccccc4)CC3)c(=O)[nH]c2c1 (configuration not stated),11.7,15.6,/,/
COCCn1nnnc1C(c1ccc(N(C)C)cc1)N1CCN(C2CCCCC2)CC1 (configuration not stated),-9.4,5.9,/,/
COc1ccccc1CNC(=O)c1csc(Cc2ccc(Cl)cc2)n1,62.1*,14.6,i,i
Clc1cccc(Cl)c1C[n+]1cccc2ccccc21,/,/,i,i
Fc1cccc(F)c1C(Nc1nncs1)Nc1nncs1,31.9,46.4*,/,/
O=C(Nc1ccncc1)c1ccc2c(c1)C(=O)N(C1CCCCC1)C2=O,-10.2,46.0*,i,i
CCc1cc(N2CCCC(C(N)=O)C2)n2nc3nc(C)cc(C)c3c2n1 (configuration not stated),42.6,6.5,/,/
CN(CCc1ccccn1)c1ccc2c(c1)C(=O)c1ccccc1-2,-63.1,74.6*,/,/
Cc1cc(O)c(C(C)C)cc1C1(c2cc(C(C)C)c(O)cc2C)OC(=O)c2ccccc21,3.6,76.4*!,i,i
CCc1nc(SCC(=O)NCCc2ccc(OC)c(OC)c2)c2c(C)c(C)sc2n1,-2.3,5.5,/,/
Cc1ccc(C(=O)c2cc(C)sc2NC(=O)CN2CCOCC2)cc1,49.9,15.7,/,/
COC(=O)c1ccc(NC(=O)c2ccc(N(C)S(C)(=O)=O)cc2)cc1,-6.2,113.0*,i,i
c1cc2c(cnc3cscc32)s1,-48.2,42.2*,i,i
Cn1ccnc1Sc1nc2ccccc2nc1NS(=O)(=O)c1ccccc1,50.0,51.6*,i,i
O=C(O)[C@H](Cc1ccc(O)c([N+](=O)[O-])c1)N1C(=O)c2ccccc2C1=O,10.3,50.7*,/,/
SMILES,EP2 modulator,EP2 antag,CHT allo act,CHT inh
CCOC(=O)c1cc(C(=O)c2cccs2)n2ccc(C(C)=O)cc12,64.4*,9.6,i,i
CC(c1ccccc1F)n1cc(C(=O)NCCN2CCCCC2)nn1 (configuration not stated),-37.3,11.2,/,/
CCC(c1nnnn1C(C)(C)C)N1CCN(C2CCCC2)CC1 (configuration not stated),8.5,13.8,i,i
CCc1ccc(OCC(=O)Nc2nnn(CC)n2)cc1,-4.5,11.9,/,/
CC(=O)Nc1ccc(Oc2nc(C(F)(F)F)nc3ccccc23)cc1,/,/,i,i
Cc1ccc(F)cc1NC(=O)N1CCN(c2ccnc3cc(Cl)ccc23)CC1,-4.9,9.3,i,i
Nc1nc2c(C(=O)NCc3cccs3)nnn2c2cccc(Cl)c12,1.4,48.9*,/,/
Clc1ccc(OCCn2c(-c3ccco3)nc3ccccc32)cc1,15.5,12.7,i,i
c1ccc2c(c1)nc(N1CCCCCC1)c1ccccc12,63.1*,6.7,i,i
CCCCC(=O)Nc1nc2c(OC)ccc(OC)c2s1,-11.4,7.2,i,i
